Compound activity: PubChem, National Center for Advancing Translational Sciences (NCATS)
Most compounds without a hit are left out; they make up all but 6.1% or so of the library.
RORg inh – qHTS for inhibitors of ROR gamma transcriptional activity; Drosophila S2 Gal4-RORgamma UAS-luciferase reporter, 20 h; Potency, µM (highest dose often 53.6 µM), for inactives: at the top dose activity change, negative = inhibition, actives largely listed as inhibitors; actives 5.4% (n = 310,000); AID 2551, 2010; also: % is scaled to controls: 0 for no effect and ±100 for the full control effect; nearly all actives have a fitted effect of over 60% in size
Target sequence (P51450 whole entry, looked up, the tested form may be a part): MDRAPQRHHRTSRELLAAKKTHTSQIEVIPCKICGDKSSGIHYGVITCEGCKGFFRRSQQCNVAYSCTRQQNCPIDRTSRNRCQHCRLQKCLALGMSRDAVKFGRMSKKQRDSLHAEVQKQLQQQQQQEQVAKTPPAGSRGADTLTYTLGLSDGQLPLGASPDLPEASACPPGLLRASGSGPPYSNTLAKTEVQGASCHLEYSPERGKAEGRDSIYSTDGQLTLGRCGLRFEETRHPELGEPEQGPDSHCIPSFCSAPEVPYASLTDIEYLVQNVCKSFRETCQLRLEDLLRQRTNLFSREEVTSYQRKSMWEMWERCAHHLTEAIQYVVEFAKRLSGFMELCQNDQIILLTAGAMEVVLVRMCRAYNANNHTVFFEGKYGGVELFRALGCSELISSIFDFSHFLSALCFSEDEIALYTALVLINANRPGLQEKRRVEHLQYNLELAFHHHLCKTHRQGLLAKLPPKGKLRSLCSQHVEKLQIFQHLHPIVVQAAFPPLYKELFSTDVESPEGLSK
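Using a luciferase readout, inhibitors were identified by reduced reporter activity in Drosophila cells coexpressing a copper-inducible Gal4–ROR gamma fusion and UAS-driven Photinus luciferase, incubated 20 hr after 700 uM copper sulfate.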
S2 tox – Viability Counterscreen for Primary qHTS for Inhibitors of ATXN expression; S2 cells (HEK-293 line with an ATXN2-luciferase reporter) viability, CellTiter-Fluor protease fluorescence, 24 h; AID 651635, 2014; actives 0.49% (n = 400,000); Potency, µM (highest dose often 56.7 µM), actives largely listed as cytotoxic; also: nearly all actives have a fitted effect of over 40% in size
HepG2 tox – qHTS for Inhibitors of TGF-b: Cytotox Counterscreen; HepG2 CAGA-GFP viability, ATP luminescence, 18 h; Potency, µM (highest dose often 46.1 µM), without a hit: at the top dose activity change, negative = cytotoxicity, most hits filed as cytotoxic; actives 0.76% (n = 410,000); AID 588856, 2011
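CellTiter-Glo luminescence gave cytotoxicity after 18 hours at 37 degrees C. The cells were HepG2 CAGA-GFP in 1% FBS DMEM, stimulated with 500 pg/mL TGF-beta after compound addition. %Activity was normalised to no-cell wells (complete cell-killing) and DMSO (no toxicity), and curves were fitted and classified.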
TGFb inhibitor – qHTS for Inhibitors of TGF-b | HepG2 CAGA-GFP TGF-b/SMAD3 reporter, GFP fluorescence, 18 h; TGF-beta stimulated, 500 pg/mL final | Potency, µM (series often up to 46.1 µM), inactives show at the highest dose activity, negative = inhibition, hits mostly inhibitors | actives 1.2% (n = 410,000); also: % is scaled to controls: 0 for no effect and ±100 for the full control effect; nearly all actives have a fitted effect of over 65% in size
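HEPG2 CAGA-GFP, 1000 cells/well; 2 h settle, 37 C; cpd via pin tool; TGF-b 500 pg/mL final; 18 h, 37 C; GFP imaging ex488/em500-530; %Activity normalised to -TGF-b and +DMSO controls; CRC fit, curve class.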
VP16 counter – VP16 counterscreen qHTS for inhibitors of ROR gamma transcriptional activity. Potency, µM (highest dose often 53.6 µM), for inactives: at the highest dose activity, negative = inhibition, actives largely listed as inhibitors. Drosophila S2 Gal4-VP16 UAS-luciferase, luminescence, 20 h. actives 3.5% (n = 310,000). AID 2546, 2010;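 also: Gal4-VP16 expression switched on by copper sulfate through the metallothionein promoter; % is scaled to controls: 0 for no effect and ±100 for the full control effect; nearly all actives have a fitted effect of over 50% in size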
ATXN2 expr inh – Primary qHTS for Inhibitors of ATXN expression | HEK-293 ATXN2-luciferase reporter, luminescence, 24 h | Potency, µM (series often up to 57 µM), inactives show top-dose activity change, negative = inhibition, usual class: inhibitors | actives 0.72% (n = 360,000); also: % is scaled to controls: 0 for no effect and ±100 for the full control effect; nearly all actives have a fitted effect of over 55% in size
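ATXN2-luciferase reporter cells (luciferase flanked by upstream and downstream ATXN2 gene portions) were treated 24 h at 37 °C with compounds at up to 57 uM. SteadyGlo luminescence gave expression; GF-AFC fluorescence gave viability.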
Numbers without * were called inactive; i = inactive; ? = inconclusive; · = not tested or not shown; [ ] = remark or other dose. Calls follow the shape of the dose curve; as a rule, active = well fitted curve in the direction sought with a large enough effect; inconclusive = small, poorly fitted or top-dose-only effect, or another doubt; inactive = no such curve, though single readings can be large; an effect the other way counts as inactive or inconclusive. Potency is read from the fitted curve at half-maximal effect.

SMILES | RORg inh | S2 tox | HepG2 tox | TGFb inhibitor | VP16 counter | ATXN2 expr inh
CCOc1ccc(/C=N/Nc2ccc(Cl)nn2)c(O)c1 | 1.6µM* | i | -26% | ? | 2µM* | ?
CC(C)C[C@@H]1NC(=O)[C@H](C(C)C)NC(=O)c2cc([N+](=O)[O-])cc(I)c2NCC[C@@H](C(N)=O)NC1=O | -20% | i | -2% | ? | 2% | 6%
COc1ccc(/C=C2\SC(=S)N(CC(=O)N3CCN(C)CC3)C2=O)cc1 | -12% | ? | -3% | -7% | 2% | 78%
COc1ccc(Cl)cc1NC(=O)C/C(C)=N/NC(=O)c1ccccc1Cl | 20%[1.91 µM] | i | -23% | -16% | 13µM* | -8%
CC(C)Oc1cccc(C(=O)NC2=NCCS2)c1 | ? | i | 9% | -1% | -8%[10 µM] | 38%
CCOC(=O)/C(=C/c1c(C)n(C)c2ccc([N+](=O)[O-])cc12)C(C)=O | 13µM* | ? | -53% | 16µM* | ? | -29%
Cc1cccc2sc(NNC(=O)c3cc(-c4cccs4)nc4ccccc34)nc12 | 0.25µM* | ? | -41% | ? | 18µM* | ?
CC(=O)Nc1cccc(NC(=O)COc2ccccc2C)c1 | 36% | i | 2% | 3% | 4% | 17%
Cn1c(=O)c2c(nc(NCc3ccc4c(c3)OCO4)n2Cc2ccccc2)n(C)c1=O | -37% | i | -20% | -26% | 7.1µM* | -27%
CSCC[C@H](NC(=O)OC(C)(C)C)C(=O)N/N=C/c1cccc2cccnc12 | 7.1µM* | i | -53% | -6% | 16µM* | 28µM*
CCOc1cc(/C=N/NC(=O)c2ccncc2)ccc1OC(=O)c1ccccc1 | 9% | i | -16% | -20% | -2% | -7%
O=C1C(N2CCOCC2)=C(n2nnc3ccccc32)C(=O)c2ccccc21 | 5µM* | 20µM* | 14µM* | ? | 5.6µM* | 22µM*
Cc1ccc(-n2[nH]c(C)c(C=Nc3ccc4[nH]c(=O)[nH]c4c3)c2=O)cc1 | 22%[10 µM] | i | 13µM* | ? | ? | -9%
Cn1c(SCc2ccc(C(C)(C)C)cc2)nnc1C1COc2ccccc2O1 (centres undefined) | ? | i | -2% | 22µM* | -14% | ?
O=[N+]([O-])/C=C/c1cn(Cc2ccc(Cl)cc2)c2ccccc12 | ? | ? | 3.5µM* | -41% | ? | ?
Cc1cccc2c1-c1sc(C(=O)NCCCN3CCN(c4ccccc4F)CC3)cc1CO2 | · | i | -43% | 4% | · | -37%
CCC(=O)c1ccc(N2CCN(C(=O)Cc3ccccc3)CC2)c(F)c1 | ? | i | -30% | -18% | ? | 7%
Cc1nc(Nc2cnc(/C=C/c3cc(C(=O)Nc4cccc(C(F)(F)F)c4)ccc3C)cn2)cc(N2CCNCC2)n1 | ? | i | -106% | ? | ? | 16µM*
CC(C)=CCc1c(O)cc2oc3c(CC=C(C)C)c(O)c(O)c(CC=C(C)C)c3c(=O)c2c1O | ? | ? | 8.9µM* | 6.3µM* | ? | ?
CC(=O)Nc1ccc(/C=N/Nc2nc3ccccc3[nH]2)cc1 | ? | ? | -76% | ? | -5% | ·
COc1ccc(/C=C/C(=O)NC(=S)NCCc2ccc(OC)c(OC)c2)cc1 | 2.8µM* | ? | 6.3µM* | 5.6µM* | ? | ?
Cc1cc(C)n(CC(=O)N2c3ccccc3Sc3ccccc32)n1 | 7.1µM* | i | 10% | -15% | -30% | 0%
CNC(=S)NN=C(C)CCCC(C)=NNC(=S)NC | · | ? | -49% | 4.5µM* | · | 11µM*
COc1ccc(CCNCCC(c2ccccc2)c2ccccc2)cc1OC | · | ? | 13µM* | ? | · | ·
NNC(=O)c1cccc(COc2ccc3c(c2)CCC3)c1 | 3.2µM* | ? | -7% | -11% | 5µM* | ?
SMILES | RORg inh | S2 tox | HepG2 tox | TGFb inhibitor | VP16 counter | ATXN2 expr inh
Cn1c(/C=C/c2ccc(Br)cc2)c([N+](=O)[O-])c(=O)n(C)c1=O | 11µM* | ? | -63% | ? | -20% | ?
COc1ccc(C(=O)NCc2nnc(SCC(=O)Nc3nc4ccccc4s3)o2)cc1 | 11µM* | i | -6% | -10% | 11µM* | 11%
CCC(C)Sc1cccc(-c2nc3cnccn3c2NC2CCCCC2)c1 (centres undefined) | · | · | -106% | ? | · | ?
Cc1ccccc1-n1c(C)nc2ccccc21 | 11µM* | i | -2% | -5% | 7%[0.365 µM] | 17%
O=C(CN1C2=NCCN2c2ccccc21)C12CC3CC(CC(C3)C1)C2 | 16µM* | ? | -7% | 56% | -28% | -16%
Cc1ccc(C(=O)Nc2ccc(S(=O)(=O)NCc3ccco3)cc2)cc1 | -5% | i | -3% | -2% | -15% | 6%
COCCCNC(=S)NC1CC2CCCC(C1)N2Cc1cccs1 (centres undefined) | 10µM* | i | -2% | -6% | -2% | -10%
CC1=C(C(=O)Nc2ccccc2C(F)(F)F)C(c2ccc(C)s2)NC(=S)N1 (centres undefined) | ? | i | 1% | 0% | -9% | -9%
Cc1cc(C)n(-c2nc(NCc3cccnc3)c3c4c(sc3n2)COC(C)(C)C4)n1 | 4µM* | i | -39% | ? | 6.3µM* | 14%
Cc1[nH]n(-c2ccccc2)c(=O)c1C=NCCc1ccccc1 | -10% | i | -5% | -17% | 6% | ·
CCOc1ccc(NC(=O)Cn2c(=O)n(-c3cccc(Cl)c3)c(=O)c3c2c2cc(C)ccc2n3C)cc1 | · | i | 3% | -1% | · | 8%
C[C@H](CN1CCCC1)C(=O)c1ccc(C(F)(F)F)cc1 | · | i | · | · | · | 1%
Cc1ccccc1OCCCN1C(=O)C(=O)c2cccc(C)c21 | 35µM* | ? | -24% | ? | 11µM* | -38%
c1ccc(N=c2nc(-c3ccccc3)n(-c3ccccc3)s2)cc1 | · | · | -84% | 2.8µM* | · | ·
NC1CCC(Nc2nc(Nc3ccc(C(=O)N4CCCCC4)cc3)c3ncn(-c4cccc(F)c4)c3n2)CC1 (centres undefined) | · | · | · | · | · | 32%
CC(=O)Nc1ccc(S(=O)(=O)NC2=C(N3CCN(Cc4ccccc4)CC3)C(=O)c3ccccc3C2=O)cc1 | ? | ? | -131% | ? | 3% | -31%
CC1CCN(S(=O)(=O)c2ccc(C(=O)Nc3nnc(C4CC4)o3)cc2)CC1 | 0.35µM* | i | -30% | -16% | 0.32µM* | ?
CS(=O)(=O)c1ccc(-c2nnc(NC(=O)c3ccc(S(=O)(=O)N4CCCC4)cc3)o2)cc1 | · | i | -13% | ? | · | -5%
COC(=O)Cc1ccc(NC(=S)NCc2ccc(OC)cc2)cc1 | ? | i | 1% | 2% | 1% | -20%[11.3 µM]
